Sampled rows, rich in hits. Any-hit rate of the full collection: about 3%.
GCN5L2 inh: GCN5L2 (KAT2A) acetyltransferase inhibition. Q92830. GCN5L2 HAT assay, ThioGlo1 CoA-SH fluorescence. Potency, µM (highest dose often 58.9 µM), without a hit: top-dose activity change, negative = inhibition, hits mostly inhibitors. 390,000 compounds, 0.21% hits. AID 504327; also: % is scaled to controls: 0 for no effect and ±100 for the full control effect
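Preincubate 20nM GCN5L2 with compound 15 min, RT → add 50uM ThioGlo1 + 75uM H3(1-25) + 70uM acetyl-CoA → read fluorescence 0 and 20 min. Primary qHTS; fluorescent artifacts likely.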
PLK1 PBD inh: inhibitors of human PLK1 polo-box domain binding; P53350; Plk1 PBD binding of FITC phosphopeptide, fluorescence polarization; Potency, µM, for inactives: max response, negative = inhibition, usual class: inhibitors; 360,000 compounds, 2.8% hits; AID 720504; also: series mostly up to about 57 µM; % is scaled to controls: 0 for no effect and ±100 for the full control effect; nearly all actives have a fitted effect of over 65% in size
VDR inh: vitamin D3 receptor (human) inhibition | P11473 | 400,000 compounds, 0.93% hits | Potency, µM, for inactives: max response, negative = inhibition, actives largely listed as inhibitors | VDR-SRC2-3 peptide fluorescence polarization, 2 h; also: % is scaled to controls: 0 for no effect and ±100 for the full control effect
Target sequence (P11473 whole entry, looked up): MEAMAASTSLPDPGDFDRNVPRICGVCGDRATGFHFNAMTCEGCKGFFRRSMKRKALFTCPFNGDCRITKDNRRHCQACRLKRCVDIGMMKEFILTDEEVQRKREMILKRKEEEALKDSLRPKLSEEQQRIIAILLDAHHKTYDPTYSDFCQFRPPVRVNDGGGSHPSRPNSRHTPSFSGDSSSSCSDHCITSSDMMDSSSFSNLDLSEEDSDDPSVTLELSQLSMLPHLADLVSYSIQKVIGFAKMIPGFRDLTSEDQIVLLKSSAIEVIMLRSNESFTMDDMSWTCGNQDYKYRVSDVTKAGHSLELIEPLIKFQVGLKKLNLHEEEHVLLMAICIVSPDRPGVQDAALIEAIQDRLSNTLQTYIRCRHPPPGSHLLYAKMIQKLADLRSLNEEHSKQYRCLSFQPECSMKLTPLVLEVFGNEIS
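Compounds are added to VDR with labelled SRC2-3 coactivator peptide and held 2 h at room temperature. Inhibition of the VDR–peptide interaction is then read as a change in fluorescence polarization.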
USP1-UAF1 inh: blocks the human USP1/UAF1 deubiquitinase complex | O94782 | AID 743255 | Potency, µM (doses to about 57.1 µM), for the others: at the top dose activity change, negative = inhibition, actives largely listed as inhibitors | 390,000 compounds, 0.23% hits | recombinant USP1/UAF1, Ub-Rhodamine cleavage fluorescence; also: % is scaled to controls: 0 for no effect and ±100 for the full control effect; nearly all actives have a fitted effect of over 60% in size
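1 nM enzyme complex + cpd, 15 min RT; start with Ub-Rho 150nM final; kinetic fluorescence ex 480/em 540, 6 reads q60 s. Buffer 50mM HEPES pH 7.8, 0.5mM EDTA, 0.1 mg/ml BSA, 1mM TCEP, 0.01% Tween-20.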
TSG101-PTAP inh: blocks PTAP/TSG101 interaction to inhibit HIV-1 budding | Q99816 | Fluorescence polarization, FITC-PTAP peptide / Tsg101 binding | Potency, µM (top dose mostly 115 µM), for inactives: top-dose activity change, negative = inhibition, most hits filed as inhibitors | 340,000 tested, under 10 active | AID 493005; active = well fitted inhibition curve with a large enough effect in the main read-out, with a control signal flat, not every such curve was filed as active; inconclusive = small, poorly fitted or top-dose-only effect, or effect the other way, or a change in a side signal; inactive = no such curve, though single readings can be large or run the other way; also: % of control where 0% means no effect
Target sequence (Q99816 whole entry, looked up): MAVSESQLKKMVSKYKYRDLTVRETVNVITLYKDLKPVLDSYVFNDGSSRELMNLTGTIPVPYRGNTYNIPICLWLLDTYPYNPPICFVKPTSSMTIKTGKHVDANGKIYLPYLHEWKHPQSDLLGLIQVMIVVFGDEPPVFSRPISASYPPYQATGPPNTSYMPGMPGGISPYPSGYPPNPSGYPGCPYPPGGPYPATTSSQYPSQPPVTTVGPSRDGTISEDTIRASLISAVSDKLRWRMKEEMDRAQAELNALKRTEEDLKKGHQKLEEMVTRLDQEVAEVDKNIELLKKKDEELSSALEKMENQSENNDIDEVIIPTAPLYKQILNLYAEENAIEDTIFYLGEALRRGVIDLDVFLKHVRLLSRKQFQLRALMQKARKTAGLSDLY
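Compounds were pin-transferred onto Tsg101 binding domain (10 uM final) in HEPES pH 7.5 buffer, then FITC-PTAP peptide was added at 50 nM final. After 20 min at RT, polarization reported peptide displacement across a qHTS concentration series.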
TbPYK inh: Trypanosoma brucei pyruvate kinase inhibition, cherry-pick confirmation. shares compounds with PLK1 PBD inh. Potency, µM (top dose mostly 76.9 µM), for the others: at the highest dose activity change, negative = inhibition, hits mostly inhibitors. 890 compounds, 67% hits. AID 720569. recombinant TbPYK, Kinase-Glo ATP luminescence; also: % is scaled to controls: 0 for no effect and ±100 for the full control effect; nearly all actives have a fitted effect of over 70% in size
TbPYK orthogonal: TbPYK inhibition, orthogonal confirmation | recombinant TbPYK, ADP-Glo luminescence, 60 min | shares compounds with PLK1 PBD inh | Potency, µM (doses to about 76.9 µM), for the others: at the top dose activity change, negative = inhibition, actives largely listed as inhibitors | 890 compounds, 62% hits; also: % is scaled to controls: 0 for no effect and ±100 for the full control effect; nearly all actives have a fitted effect of over 75% in size
An asterisk follows results filed as active; ? = inconclusive; . = no result shown; [ ] = remark or other dose. Unless noted, calls follow the shape of the dose curve; as a rule, active = well fitted curve in the direction sought with a large enough effect; inconclusive = small, poorly fitted or top-dose-only effect, or another doubt; inactive = no such curve, though single readings can be large; an effect the other way counts as inactive or inconclusive. Potency is read from the fitted curve at half-maximal effect.

SMILES | GCN5L2 inh | PLK1 PBD inh | VDR inh | USP1-UAF1 inh | TSG101-PTAP inh | TbPYK inh | TbPYK orthogonal
COc1cc(/C=C2\C(=O)NC(=O)N(c3ccc(C)cc3)C2=O)cc(OC)c1O | -9.2% | ? | -28.3% | -11.6% | -1.3% | . | .
O=C1CS[C@@H](c2ccccc2Cl)c2cc(Cl)ccc2N1 | -23.3% | . | -8.4% | . | . | . | .
O=C1NC(=O)C(=Cc2cccs2)C(=O)N1 | . | 2.67µM* | ? | -24.3% | -0.3% | 14.1µM* | 31.6µM*
O=C1NC(=O)C(=Cc2ccc(SC3CCCCC3)o2)C(=O)N1 | -24.4% | 0.597µM* | ? | ? | -8.3% | 28.2µM* | 39.8µM*
O=c1[nH]c(=S)[nH]c(O)c1N=Nc1cc2c(cc1[N+](=O)[O-])OCO2 | 10.5% | -14.2% | ? | -15.3% | -3.5% | . | .
COc1ccc(N2C(=O)/C(=C/c3ccc(C)o3)C(=O)NC2=S)c(OC)c1 | -26.5% | 10.6µM* | 6.8% | ? | -3.5% | 1.41µM* | 12.6µM*
CNC(=S)N(C)CCc1cc2c(c(OC)c1/C=C1/C(=O)NC(=O)N(C)C1=O)OCO2 | -6.8% | ? | -18.1% | -14.5% | 0.6% | . | .
Cc1cccc(Oc2nc3c(C)cccn3c(=O)c2/C=C(\C#N)c2nc3ccccc3s2)c1 | -2.7% | . | ? | -5.5% | . | . | .
Cn1cccc1/C=C1/C(=O)NC(=S)N(Cc2ccc(F)cc2)C1=O | -17.0% | 0.67µM* | ? | -28.9% | 2.2% | 3.55µM* | ?
O=C1NC(=O)C(=Cc2ccc(OCC(=O)N3CCOCC3)cc2)C(=O)N1 | -6.5% | 26.7µM* | 0.0% | -11.7% | -0.5% | 17.8µM* | ?
NCC[C@H](O)C(=O)N[C@H]1C[C@@H](N)[C@@H](O[C@H]2O[C@@H](CN)[C@@H](O)[C@@H](O)[C@@H]2N)[C@@H](O[C@H]2O[C@@H](CO)[C@@H](O)[C@@H]2O)[C@@H]1O | -2.4%[21.4 µM] | . | 2.9% | . | . | . | .
CN1C(=O)NC(=O)/C(=C/c2ccc([N+](=O)[O-])o2)C1=O | -2.3% | 4.74µM* | 70.8µM* | -26.3% | 0.7% | 8.91µM* | ?
O=C1NC(=O)N(Cc2ccccc2)C(=O)/C1=C\c1ccco1 | ? | 2.12µM* | -3.0% | -14.9% | -5.2% | 31.6µM* | ?
COC(=O)Cn1cc(/C=C2\C(=O)NC(=O)N(c3ccccc3)C2=O)c2ccccc21 | -7.7% | ? | 12.7% | -2.7% | 8.7% | . | .
O=C1NC(=O)N(c2ccc(F)cc2)C(=O)/C1=C/c1ccsc1 | -3.2% | 6.7µM* | ? | -15.4% | 1.8% | ? | -29.0%
CN1CCc2cc3c(cc2C1)OCO3 | . | -18.8% | -0.8% | -10.9% | 0.3% | . | .
CC1=NN(c2ccccc2)C(=O)/C1=C/c1c(O)[nH]c(=O)[nH]c1=O | -4.3% | -23.6% | -8.7% | -20.4% | -2.3% | . | .
C[C@H](CO)N1C[C@H](C)[C@@H](CN(C)C(=O)NC2CCCCC2)Oc2c(cccc2N(C)C)C1=O | -0.4% | -11.4% | 10.9% | ? | 1.4% | . | .
CCOC(=O)c1c(C)n(Cc2ccc(F)cc2)c2ccc(O)cc12 | -9.9% | -13.7% | -14.2% | -5.2% | -1.8% | ? | 17.8µM*
CN(C)c1ccc(C=C2C(=O)NC(=O)NC2=O)cc1[N+](=O)[O-] | -13.1% | 7.52µM* | -27.6% | -1.5% | -2.0% | 15.8µM* | 31.6µM*
C(=NC12CN3CN(CN(C3)C1)C2)c1cccs1 | -7.3% | -1.5% | 7.0% | -2.1% | -2.0% | . | .
O=C1NC(=O)C(=Cc2ccccc2[N+](=O)[O-])C(=O)N1 | . | 11.9µM* | ? | -9.7% | -0.2% | 8.91µM* | 28.2µM*
CC(C)(C)CC(C)(C)c1ccc(O)cc1 | . | . | 14.6% | . | . | . | .
CNS(=O)(=O)c1ccc(-c2ccc(C=C3C(=O)NC(=O)NC3=O)o2)cc1 | -5.0% | 2.12µM* | 44.7µM* | ? | -2.1% | 2.82µM* | 10µM*
O=C1NC(=O)C(=Cc2csc3ccccc23)C(=O)N1 | -7.8% | 2.12µM* | 35.5µM* | -19.9% | -3.4% | 15.8µM* | 31.6µM*
SMILES | GCN5L2 inh | PLK1 PBD inh | VDR inh | USP1-UAF1 inh | TSG101-PTAP inh | TbPYK inh | TbPYK orthogonal
CC(=O)n1cc(C=C2C(=O)NC(=O)NC2=O)c2ccccc21 | -5.9% | 4.23µM* | ? | -5.1% | -7.0% | 22.4µM* | 35.5µM*
CCOC(=O)c1c(NC(=O)c2ccc(OC)cc2)sc2c1CCCCC2 | -2.8% | . | ? | -16.7% | . | . | .
Cc1ccccc1NC(=O)CCl | -2.2% | -6.2% | -27.1% | -14.5% | -0.2% | . | .
CN1C(=O)C(=Cc2ccc(N(C)C)c([N+](=O)[O-])c2)C(=O)N(C)C1=O | -4.5% | . | . | . | . | . | .
CC(=O)OC1C(=O)[C@]2(C)C(O)CC3OC[C@]3(OC(C)=O)C2[C@@H](OC(=O)c2ccccc2)[C@]2(O)CC(O)C(C)=C1C2(C)C (some centres not stated) | -1.9% | . | 13.2% | . | . | . | .
C=CCC1C(=O)NC(=S)NC1=O | -24.7% | 29.9µM* | 89.1µM* | 8.4% | 0.6% | 0.562µM* | 1.78µM*
O=C(Oc1ccccc1)N1CCC[C@@]2(CCN(Cc3nccs3)C2)C1 | -19.7% | . | -14.1% | . | . | . | .
C[N+](C)(C)CCCl | 0.0% | . | -4.7% | . | . | . | .
O=C1NC(=O)N(c2cccc(Br)c2)C(=O)/C1=C/c1ccsc1 | -17.2% | 2.38µM* | ? | -25.9% | -0.1% | ? | ?
CC(=O)O[C@@H]1[C@@H](O)C2OC3C=C(C)C(=O)[C@@H](O)[C@]3(CO)C1(C)C21CO1 (some centres not stated) | 0.6% | . | -2.2% | . | . | . | .
C[C@H](NC(=O)[C@@H](N)Cc1ccc(O)cc1)C(=O)NCC(=O)N(C)[C@@H](Cc1ccccc1)C(=O)N[C@H](CO)CCS(C)=O (some centres not stated) | -3.1% | . | -1.4% | . | . | . | .
Clc1ccccc1-c1cncnc1NCCc1cnc[nH]1 | -2.3% | . | -20.4% | . | . | . | .
